Counter-ions that a name gives are not always drawn. ± gives the standard deviation of the averaged measurements.
What was measured:
Experiment in all cases: growth (OD600 after 10 h); higher = more growth (less inhibition)
[1] = test system: E. coli TESEC Alr+ wild-type control; conditions: compound 0.1 mM; raw OD600 reference: median of DMSO wells 0.241, cell-free background 0.041
Experimental: (§1)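 TESEC Mtb Alr E. coli, or the Alr+ wild-type control, in 384-well plates with Prestwick library compounds at 0.1 mM and 1% DMSO, across arabinose induction levels of 1E3 to 1E7 nM. Growth is read as OD600 after 10 h at 37 °C in triplicate biological replicates.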

E. coli TESEC Mtb Alr [2] = conditions: compound 0.1 mM
Experimental: as §1

E. coli TESEC Mtb Asd = conditions: compound 0.1 mM
Experimental: (§2)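 TESEC E. coli strains in which the native enzyme is deleted and replaced by arabinose-inducible Mtb Asd, DapB, CysH or TrpD, each grown in its selective medium. Strains were screened against the Prestwick library at 0.1 mM and 1% DMSO in 384-well format at low and high arabinose induction. Growth is read as OD600 after 10 h in triplicate.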

E. coli TESEC Mtb DapB = conditions: compound 0.1 mM
Experimental: as §2

E. coli TESEC Mtb Alr [3] = conditions: compound 0.1 mM; remark: listed apart in the source
Experimental: (§3)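 TESEC Mtb Alr E. coli (ΔaraC ΔtolC ΔentC Δalr ΔdadX, arabinose-inducible Mtb Alr) or the Alr+ wild-type control strain, grown in defined M9-fructose medium without D-alanine in 96-well plates with Prestwick library compounds at 0.1 mM and 1% DMSO. Low Alr induction is 0.1 µM arabinose and high induction is 10 mM arabinose.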

[4] = test system: E. coli TESEC Alr+ wild-type control; conditions: compound 0.1 mM; raw OD600 reference: median of DMSO wells 0.49, cell-free background 0.052
Experimental: as §3

[5] = arabinose 1000 nM, raw OD600 reference: median of DMSO wells 0.294, cell-free background 0.041
[6] = arabinose 10000 nM, raw OD600 reference: median of DMSO wells 0.264, cell-free background 0.041
[7] = arabinose 100000 nM, raw OD600 reference: median of DMSO wells 0.201, cell-free background 0.041
[8] = arabinose 1000000 nM, raw OD600 reference: median of DMSO wells 0.193, cell-free background 0.041
[9] = arabinose 10000000 nM, raw OD600 reference: median of DMSO wells 0.146, cell-free background 0.041
[10] = arabinose induction (level): High, raw OD600 reference: median of DMSO wells 0.331, cell-free background 0.041
[11] = arabinose induction (level): Low, raw OD600 reference: median of DMSO wells 0.417, cell-free background 0.041
[12] = arabinose induction (level): High, raw OD600 reference: median of DMSO wells […], cell-free background 0.041
[13] = arabinose induction (level): Low, raw OD600 reference: median of DMSO wells 0.227, cell-free background 0.041
[14] = arabinose 100 nM, raw OD600 reference: median of DMSO wells 0.413, cell-free background 0.052
[15] = arabinose 10000000 nM, raw OD600 reference: median of DMSO wells […], cell-free background 0.052

SMILES | growth [1] | growth (E. coli TESEC Mtb Alr [2]; [5]) | growth (E. coli TESEC Mtb Alr [2]; [6]) | growth (E. coli TESEC Mtb Alr [2]; [7]) | growth (E. coli TESEC Mtb Alr [2]; [8]) | growth (E. coli TESEC Mtb Alr [2]; [9]) | growth (E. coli TESEC Mtb Asd; [10]) | growth (E. coli TESEC Mtb Asd; [11]) | growth (E. coli TESEC Mtb DapB; [12]) | growth (E. coli TESEC Mtb DapB; [13]) | growth (E. coli TESEC Mtb Alr [3]; [14]) | growth (E. coli TESEC Mtb Alr [3]; [15]) | growth [4]
CN1CCC(=C2c3ccccc3C=Cc3ccccc32)CC1 [Cyproheptadine hydrochloride] | 0.145 ± 0.0056 | 0.163 ± 0.02 | 0.16 ± 0.0079 | 0.12 ± 0.0049 | 0.0596 ± 0.00044 | 0.0772 ± 0.00078 | 0.15 ± 0.0059 | 0.186 ± 0.0032 | 0.175 ± 0.015 | 0.192 ± 0.011 | 0.4129 ± 0.0017 | 0.276 ± 0.016 | 
CC1(C)O[C@@H]2C[C@H]3[C@@H]4CCC5=CC(=O)CC[C@]5(C)[C@@]4(F)[C@@H](O)C[C@]3(C)[C@]2(C(=O)CCl)O1 [Halcinonide] | 0.215 ± 0.022 | 0.283 ± 0.011 | 0.2593 ± 0.0019 | 0.181 ± 0.027 | 0.123 ± 0.0028 | 0.152 ± 0.014 | 0.258 ± 0.052 | 0.36 ± 0.049 | 0.188 ± 0.003 | 0.22 ± 0.0073 | 0.413 ± 0.021 | 0.256 ± 0.019 | 
Nc1nc(NC2CC2)c2ncn([C@H]3C=C[C@@H](CO)C3)c2n1 [Abacavir Sulfate] | 0.238 ± 0.018 | 0.295 ± 0.024 | 0.253 ± 0.0039 | 0.182 ± 0.012 | 0.18 ± 0.0053 | 0.133 ± 0.0075 | 0.317 ± 0.022 | 0.423 ± 0.015 | 0.183 ± 0.018 | 0.212 ± 0.038 | 0.408 ± 0.016 | 0.339 ± 0.0091 | 
CCN(CC)CCOCCOC(=O)C1(c2ccccc2)CCCC1 [Carbetapentane citrate] | 0.203 ± 0.0053 | 0.275 ± 0.015 | 0.249 ± 0.0094 | 0.191 ± 0.03 | 0.133 ± 0.004 | 0.161 ± 0.0033 | 0.153 ± 0.017 | 0.294 ± 0.064 |  |  | 0.41 ± 0.0084 | 0.288 ± 0.012 | 0.539 ± 0.035
CCC(=O)O[C@@H](O[P@](=O)(CCCCc1ccccc1)CC(=O)N1C[C@H](C2CCCCC2)C[C@H]1C(=O)O)C(C)C [Fosinopril] | 0.221 ± 0.007 | 0.33 ± 0.0063 | 0.25 ± 0.015 | 0.281 ± 0.018 | 0.0879 ± 0.0031 | 0.154 ± 0.0039 | 0.185 ± 0.013 | 0.351 ± 0.065 |  |  | 0.334 ± 0.044 | 0.0696 ± 0.00091 | 0.508 ± 0.076
CC1(C)O[C@@H]2C[C@H]3[C@@H]4C[C@H](F)C5=CC(=O)C=C[C@]5(C)[C@@]4(F)[C@@H](O)C[C@]3(C)[C@]2(C(=O)CO)O1 [Fluocinolone acetonide] | 0.174 ± 0.0075 | 0.262 ± 0.01 | 0.263 ± 0.0058 | 0.153 ± 0.0083 | 0.146 ± 0.0019 | 0.144 ± 0.0033 | 0.198 ± 0.02 | 0.401 ± 0.017 | 0.188 ± 0.019 | 0.239 ± 0.039 | 0.409 ± 0.0053 | 0.274 ± 0.0057 | 
Cc1ncc([N+](=O)[O-])n1CC(C)O (stereo unspecified) [Secnidazole] | 0.2401 ± 0.001 | 0.304 ± 0.012 | 0.272 ± 0.015 | 0.201 ± 0.0071 | 0.188 ± 0.0085 | 0.137 ± 0.0015 | 0.369 ± 0.026 | 0.466 ± 0.031 |  |  | 0.4049 ± 0.0029 | 0.327 ± 0.0064 | 0.4475 ± 0.003
Cc1cccc(C)c1NC(=O)CN1CCN(CCCC(c2ccc(F)cc2)c2ccc(F)cc2)CC1 [Lidoflazine] | 0.239 ± 0.0079 | 0.311 ± 0.0035 | 0.263 ± 0.0048 | 0.223 ± 0.018 | 0.174 ± 0.0022 | 0.163 ± 0.0025 | 0.333 ± 0.059 | 0.361 ± 0.11 | 0.232 ± 0.026 | 0.227 ± 0.015 | 0.4122 ± 0.0027 | 0.379 ± 0.012 | 
Cc1cccc(N(C)C(=S)Oc2ccc3ccccc3c2)c1 [Tolnaftate] | 0.255 ± 0.019 | 0.272 ± 0.02 | 0.268 ± 0.012 | 0.165 ± 0.016 | 0.11 ± 0.011 | 0.163 ± 0.0066 | 0.281 ± 0.07 | 0.246 ± 0.047 |  |  | 0.384 ± 0.015 | 0.264 ± 0.064 | 0.465 ± 0.0063
O=C(O)CCNC(=O)c1ccc(/N=N/c2ccc(O)c(C(=O)O)c2)cc1 [Balsalazide Sodium] | 0.276 ± 0.0079 | 0.318 ± 0.0085 | 0.2664 ± 0.0024 | 0.213 ± 0.0045 | 0.206 ± 0.0036 | 0.138 ± 0.0021 | 0.252 ± 0.008 | 0.434 ± 0.012 | 0.232 ± 0.0039 | 0.241 ± 0.014 | 0.394 ± 0.035 | 0.378 ± 0.014 | 
O=C(O)CCC(=O)Nc1ccc(S(=O)(=O)Nc2nccs2)cc1 [Succinylsulfathiazole] | 0.257 ± 0.0064 | 0.328 ± 0.017 | 0.264 ± 0.0094 | 0.21 ± 0.018 | 0.18 ± 0.0018 | 0.157 ± 0.0071 | 0.447 ± 0.027 | 0.432 ± 0.04 | 0.196 ± 0.024 | 0.258 ± 0.028 | 0.4084 ± 0.0019 | 0.317 ± 0.014 | 
CCCc1cc(C(N)=S)ccn1 [Prothionamide] | 0.245 ± 0.011 | 0.295 ± 0.0059 | 0.269 ± 0.013 | 0.184 ± 0.028 | 0.174 ± 0.014 | 0.136 ± 0.0019 | 0.231 ± 0.011 | 0.388 ± 0.046 |  |  | 0.414 ± 0.013 | 0.36 ± 0.021 | 0.57 ± 0.0073
Cc1cccc(Nc2ccccc2C(=O)O)c1C [Mefenamic acid] | 0.134 ± 0.0041 | 0.135 ± 0.0024 | 0.04523 ± 0.00015 | 0.141 ± 0.002 | 0.103 ± 0.0072 | 0.132 ± 0.0029 | 0.232 ± 0.03 | 0.26 ± 0.047 | 0.203 ± 0.027 | 0.208 ± 0.028 | 0.169 ± 0.094 | 0.149 ± 0.011 | 
